Consider twelve compounds from PubChem BioAssay (Tox21).

Several values for one entry are separate records, joined by “and”; a condition that tells them apart may be missing. Equal entries are not always repeated. Inconclusive results are not listed. Where a structure was tested more than once in an assay, its records may differ in their call. Activity calls are given as the source filed them. Unless noted, calls follow the shape of the dose curve; as a rule, active = well fitted curve in the direction sought with a large enough effect in the repeat runs; inconclusive = weak or mixed curves; inactive = no such curve, though single readings can be large; an effect the other way counts as inactive or inconclusive.

Test [1] deals with Estrogen receptor (Homo sapiens) (UniProt P03372). The experiment in a line: qHTS assay to identify small molecule antagonists of the estrogen receptor alpha (ER-alpha) signaling pathway using the BG1 cell line in the presence of 0.1 nM 17-beta-estradiol (AID 1259244). Also: nearly all actives have a fitted effect of over 50% in size. Also: potency is read from the fitted curve at half-maximal effect. In short, it runs like this: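 Seeding of stripped-serum-adapted VM7Luc4E2 cells, 24 h attachment, compound transfer, then 0.1 nM final 17beta-estradiol; after 22 h incubation, ONE-Glo reagent and luminescence reading.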
Estrogen receptor (Homo sapiens), sequence (P03372 whole entry, looked up): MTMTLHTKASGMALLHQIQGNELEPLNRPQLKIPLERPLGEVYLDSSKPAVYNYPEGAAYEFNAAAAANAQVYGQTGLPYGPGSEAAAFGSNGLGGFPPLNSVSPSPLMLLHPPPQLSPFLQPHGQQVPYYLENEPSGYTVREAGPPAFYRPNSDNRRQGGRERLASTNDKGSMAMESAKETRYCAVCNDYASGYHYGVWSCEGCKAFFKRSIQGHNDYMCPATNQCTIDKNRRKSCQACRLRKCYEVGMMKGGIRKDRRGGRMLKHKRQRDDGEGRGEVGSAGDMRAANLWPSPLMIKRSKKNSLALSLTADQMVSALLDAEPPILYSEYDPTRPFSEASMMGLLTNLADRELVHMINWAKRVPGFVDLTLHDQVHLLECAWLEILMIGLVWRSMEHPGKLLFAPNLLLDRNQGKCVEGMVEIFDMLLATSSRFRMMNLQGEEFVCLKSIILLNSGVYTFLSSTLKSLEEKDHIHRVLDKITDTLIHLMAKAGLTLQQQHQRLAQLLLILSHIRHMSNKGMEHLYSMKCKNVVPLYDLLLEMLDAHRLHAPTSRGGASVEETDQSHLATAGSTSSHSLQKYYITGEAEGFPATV
A general note: Quantitative high-throughput screening tests each substance at several concentrations.

Test [2] is described as follows: qHTS assay to identify small molecule phospholipidosis (PLD) inducers (AID 1259344; active = well fitted curve in the direction sought with a large enough effect; an effect the other way counts as inactive or inconclusive). In short, it runs like this: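 After 4 h attachment on collagen I, HepG2 cells were dosed with compound alongside LipidTOX Red, kept 24 h at 37 C, fixed, and imaged for lamellar phospholipid pits.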
Test [3] in a line: qHTS assay to identify small molecule HDAC inhibitors (AID 1259364).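 Also: wild-type HCT-116 cells with endogenous class I/II HDAC activity; top concentration of the series differs between compounds; nearly all actives have a fitted effect of over 45% in size.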 In short, it runs like this:
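After a 2 hr compound incubation (37C, 5% CO2), HCT-116 cells seeded at 1,500/well the day before received HDAC-Glo reagent; signal read as luminescence after 30 min at room temperature.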

Test [4] in a line: qHTS assay to identify small molecule HDAC inhibitors - cell viability counter screen (AID 1259365). Also: series mostly up to about 92 µM; nearly all actives have a fitted effect of over 50% in size. In a few lines: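 HCT-116 wild-type, overnight attachment; 2hr drug exposure, 37C; CellTiter-Glo luminescent ATP readout after 30min RT.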
A short description of test [5]: qHTS assay to identify small molecule agonists of the sonic hedgehog signaling (Shh) pathway - cell viability counter screen (AID 1259366). Also: nearly all actives have a fitted effect of over 50% in size. In short, it runs like this: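 Compounds in DMSO were pin-transferred onto 3T3 Gli1-Luc cells that had settled 4hr; plates then stood 24hr at 37C and 5% CO2. One hour before the end, CellTiter-Fluor was added and fluorescence recorded.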

Test [6] in a line: qHTS assay to identify small molecule antagonists of the sonic hedgehog signaling (Shh) pathway - cell viability counter screen (AID 1259367). Also: nearly all actives have a fitted effect of over 55% in size. Also: potency is read from the fitted curve at half-maximal effect. In a few lines:
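Conditioned medium drove Shh signaling in 3T3 Gli1-Luc cells exposed to compounds at 37C and 5% CO2. Viability was determined from CellTiter-Fluor fluorescence, with reagent incubated 1 hr after 23 hr of treatment.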

Test [7] is described as follows: qHTS assay to identify small molecule agonists of the sonic hedgehog signaling (Shh) pathway (AID 1259368; calls by dose curve;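 also: NIH/3T3-derived 3T3Gli1-Luc cells carrying a stable Gli1-driven firefly luciferase reporter; series mostly up to about 92 µM; nearly all actives have a fitted effect of over 15% in size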). In short, it runs like this:
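Stable NIH/3T3 Gli1-Luc reporter clone; 24 hr cpd exposure after a 4 hr settling period; luminescence endpoint.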

Test [8] concerns the target Estrogen receptor beta (Homo sapiens) (UniProt Q92731). The experiment in a line: qHTS assay to identify small molecule agonists of the estrogen receptor beta (ER-beta) signaling pathway (AID 1259377; active = well fitted activation curve with a large enough effect in the signal ratio in the repeat runs, not every such curve was filed as active; the % refers to the signal ratio). In a few lines:
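qHTS in ER-beta-UAS-bla HEK293T cells: 6 hr settling, then 16 hr compound at 37C, then LiveBLAzer substrate 2 h at RT before fluorescence reading.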

Test [9] in a line: qHTS assay to identify small molecule agonists of the estrogen receptor beta (ER-beta) signaling pathway - cell viability counter screen (AID 1259380). Also: nearly all actives have a fitted effect of over 30% in size. Also: potency is read from the fitted curve at half-maximal effect. In a few lines:
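In this qHTS counter screen, HEK293T cells carrying an ER-beta/UAS beta-lactamase reporter, grown in 2% charcoal-stripped FBS, received compound for 16 hr; ATP-based CellTiter-Glo luminescence was then read after 30 min at room temperature.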

Test [10] in a line: qHTS assay to identify small molecule antagonists of the estrogen receptor beta (ER-beta) signaling pathway - cell viability counter screen (AID 1259382). Also: nearly all actives have a fitted effect of over 55% in size. Also: potency is read from the fitted curve at half-maximal effect. As to activity change, negative = cytotoxicity: series mostly up to about 92 µM. In a few lines:
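HEK293T ER-beta-UAS-bla, 2% charcoal-stripped FBS; compounds + 1nM E2 16 hr 37C; CellTiter-Glo luminescence, 30 min RT.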

In test [11] the target is Estrogen receptor (Homo sapiens) (UniProt P03372). Kind of test: qHTS assay to identify small molecule agonists of the estrogen receptor alpha (ER-alpha) signaling pathway in the presence of an antagonist (AID 1259383; calls by dose curve; also: top concentration of the series differs between compounds; nearly all actives have a fitted effect of over 15% in size). In a few lines:
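ER-alpha agonism measured under antagonist challenge: 10.0nM ICI-182,780 (final) plus compound, 15 concentrations, 22hr, VM7Luc4E2 ERE-luciferase cells. Read by luminescence.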

Test [12] in a line: qHTS assay to identify small molecule agonists or antagonists of the thyroid stimulating hormone receptor (TSHR) signaling pathway - wild type cell line counter screen (AID 1259384; calls by dose curve; also: potency is read from the fitted curve at half-maximal effect). In a few lines:
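Wild-type HEK293 cells were plated 18 h at 37 C/5% CO2, pin-dosed with compound plus Ro20-1724 medium, held 30 min at room temperature, then given cAMP-d2 and anti-cAMP-cryptate; fluorescence was read after 1 h. Fifteen concentrations, triplicate.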

For test [13], the target named is Thyrotropin receptor (Homo sapiens) (UniProt P16473). The experiment in a line: qHTS assay to identify small molecule antagonists of the thyroid stimulating hormone receptor (TSHR) signaling pathway (AID 1259385; calls by dose curve; also: nearly all actives have a fitted effect of over 20% in size). In short, it runs like this:
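TSHR-HEK293 cells were plated and held 18 h at 37C/5% CO2, then given compound plus Ro20-1724 and stimulated with TSH at 1.5 ng/mL final. After 30 min at room temperature, cAMP was detected with cAMP-d2/anti-cAMP-cryptate (1 h) by fluorescence.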

The nature of test [14]: qHTS assay to identify small molecule antagonists of the sonic hedgehog signaling (Shh) pathway (AID 1259369; calls by dose curve; also: nearly all actives have a fitted effect of over 45% in size; also: potency is read from the fitted curve at half-maximal effect). In a few lines:
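Gli1 transcriptional reporter (firefly Luc) in NIH/3T3 background, conditioned-medium activated. 24hr exposure, luminescence endpoint.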

Test [15] is described as follows: qHTS assay to identify small molecule agonists of the androgen receptor (AR) signaling pathway in the presence of an antagonist - cell viability counter screen (AID 1259379). Also: nearly all actives have a fitted effect of over 25% in size. Also: potency is read from the fitted curve at half-maximal effect.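 As to activity change, negative = cytotoxicity: MDA-kb2 human breast cancer cells carrying an MMTV luciferase reporter; series mostly up to about 92 µM.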 In a few lines: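 Counter screen for cell viability run in parallel with the AR agonist-mode luciferase assay. MDA-kb2 cells were co-treated with nilutamide (3.0uM final) and compounds, then incubated 16 hr at 37C, and CellTiter-Fluor fluorescence was measured.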

Test [16] in a line: qHTS assay to identify small molecule agonists of the estrogen receptor alpha (ER-alpha) signaling pathway in the presence of an antagonist - cell viability counter screen (AID 1259386).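 Also: series mostly up to about 92 µM; cells exposed to compounds for 22 h at 37 °C before the viability read; nearly all actives have a fitted effect of over 30% in size.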 In short, it runs like this: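 Steps: 5-day stripped-FBS culture; seed and incubate 24hr; add ICI-182,780 (10.0nM final); pin 15-point compound titration; incubate 22hr at 37C; add CellTiter-Fluor at 21hr; read fluorescence.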

Test [17] has as its target Progesterone receptor (Homo sapiens) (UniProt P06401). Kind of test: qHTS assay to identify small molecule agonists of the progesterone receptor (PR) signaling pathway (AID 1346784; calls by dose curve; also: nearly all actives have a fitted effect of over 30% in size; also: potency is read from the fitted curve at half-maximal effect). In short, it runs like this:
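Fluorescence from LiveBLAzer B/G FRET substrate cleavage (2 hr, RT) reported PR activation in PR-UAS-bla HEK 293T cells treated 16 hr at 37C/5% CO2 with compounds; medium contained 2% charcoal-stripped FBS.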

For test [18], the target named is Estrogen receptor beta (Homo sapiens) (UniProt Q92731). The experiment in a line: qHTS assay to identify small molecule antagonists of the estrogen receptor beta (ER-beta) signaling pathway (AID 1259378; active = well fitted inhibition curve with a large enough effect in the signal ratio in the repeat runs, not every such curve was filed as active; the % refers to the signal ratio). In a few lines:
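ER-beta-UAS-bla HEK293T (GripTite) cells in 2% charcoal-stripped FBS medium were preincubated 6 hr at 37C, dosed with compound, then stimulated with 1 nM E2 (final) for 16 hr; beta-lactamase reporter read by B/G FRET fluorescence after 2 hr substrate loading.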
% is scaled to controls: 0 for no effect and ±100 for the full control effect.

Thyrotropin receptor (Homo sapiens), sequence (P16473 whole entry, looked up): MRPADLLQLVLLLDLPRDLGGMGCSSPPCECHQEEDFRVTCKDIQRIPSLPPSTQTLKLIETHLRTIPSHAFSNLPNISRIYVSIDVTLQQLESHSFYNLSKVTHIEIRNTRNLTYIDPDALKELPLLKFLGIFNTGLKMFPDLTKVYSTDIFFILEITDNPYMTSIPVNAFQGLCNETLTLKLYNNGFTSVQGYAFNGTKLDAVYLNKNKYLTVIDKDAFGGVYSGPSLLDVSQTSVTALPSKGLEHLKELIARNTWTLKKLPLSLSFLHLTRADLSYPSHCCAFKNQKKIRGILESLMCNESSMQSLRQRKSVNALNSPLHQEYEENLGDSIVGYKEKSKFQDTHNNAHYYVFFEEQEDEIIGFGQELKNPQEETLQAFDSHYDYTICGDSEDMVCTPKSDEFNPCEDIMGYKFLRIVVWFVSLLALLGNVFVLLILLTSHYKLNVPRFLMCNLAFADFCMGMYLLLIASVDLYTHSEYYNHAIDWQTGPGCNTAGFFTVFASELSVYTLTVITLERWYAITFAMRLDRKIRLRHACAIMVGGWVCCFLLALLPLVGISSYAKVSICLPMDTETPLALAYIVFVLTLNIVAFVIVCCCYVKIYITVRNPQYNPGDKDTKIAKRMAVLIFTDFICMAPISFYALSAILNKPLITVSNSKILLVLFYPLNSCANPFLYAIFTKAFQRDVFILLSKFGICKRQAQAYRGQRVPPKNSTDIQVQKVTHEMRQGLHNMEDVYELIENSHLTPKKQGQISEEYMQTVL
Estrogen receptor beta (Homo sapiens), sequence (Q92731 whole entry, looked up): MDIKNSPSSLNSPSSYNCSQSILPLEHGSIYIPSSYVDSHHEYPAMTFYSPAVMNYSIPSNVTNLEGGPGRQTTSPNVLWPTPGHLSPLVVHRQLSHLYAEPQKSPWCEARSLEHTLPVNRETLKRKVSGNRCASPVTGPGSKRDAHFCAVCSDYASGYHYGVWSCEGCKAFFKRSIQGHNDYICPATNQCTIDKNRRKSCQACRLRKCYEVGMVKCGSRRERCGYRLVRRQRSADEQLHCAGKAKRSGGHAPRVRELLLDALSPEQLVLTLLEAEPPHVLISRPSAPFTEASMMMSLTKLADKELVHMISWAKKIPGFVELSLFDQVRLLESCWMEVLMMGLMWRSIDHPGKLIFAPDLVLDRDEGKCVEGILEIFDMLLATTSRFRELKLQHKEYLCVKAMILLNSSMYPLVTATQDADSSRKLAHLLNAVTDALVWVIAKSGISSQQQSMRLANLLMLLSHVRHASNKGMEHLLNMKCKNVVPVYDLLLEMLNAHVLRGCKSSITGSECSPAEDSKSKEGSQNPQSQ
Progesterone receptor (Homo sapiens), sequence (P06401 whole entry, looked up): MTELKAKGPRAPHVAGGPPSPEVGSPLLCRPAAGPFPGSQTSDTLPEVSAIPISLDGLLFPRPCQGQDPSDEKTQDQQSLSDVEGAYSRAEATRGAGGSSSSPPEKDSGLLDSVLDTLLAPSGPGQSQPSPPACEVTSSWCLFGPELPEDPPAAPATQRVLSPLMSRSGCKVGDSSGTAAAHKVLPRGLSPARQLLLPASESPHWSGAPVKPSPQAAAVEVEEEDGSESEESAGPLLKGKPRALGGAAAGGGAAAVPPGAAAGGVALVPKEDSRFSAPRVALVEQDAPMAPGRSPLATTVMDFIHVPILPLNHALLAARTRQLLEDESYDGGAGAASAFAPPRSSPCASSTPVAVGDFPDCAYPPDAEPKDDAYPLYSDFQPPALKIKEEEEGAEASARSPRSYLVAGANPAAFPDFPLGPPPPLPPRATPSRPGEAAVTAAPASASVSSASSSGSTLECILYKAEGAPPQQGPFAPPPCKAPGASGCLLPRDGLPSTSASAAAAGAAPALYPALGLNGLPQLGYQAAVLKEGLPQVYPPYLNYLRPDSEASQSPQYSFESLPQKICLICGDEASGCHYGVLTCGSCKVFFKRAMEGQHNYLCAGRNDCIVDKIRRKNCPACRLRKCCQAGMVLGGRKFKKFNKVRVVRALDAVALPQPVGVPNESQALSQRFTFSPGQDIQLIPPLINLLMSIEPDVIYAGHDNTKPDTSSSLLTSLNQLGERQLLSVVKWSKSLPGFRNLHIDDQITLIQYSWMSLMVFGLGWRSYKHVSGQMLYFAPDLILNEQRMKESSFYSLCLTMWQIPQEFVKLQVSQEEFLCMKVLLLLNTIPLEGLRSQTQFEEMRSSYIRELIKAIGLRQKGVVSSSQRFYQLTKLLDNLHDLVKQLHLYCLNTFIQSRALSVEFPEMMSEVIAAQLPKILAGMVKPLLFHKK

As to `Oc1c(Cl)cc(Cl)cc1Sc1cc(Cl)cc(Cl)c1O`, the Potency in test [1] was 12.2 µM (active) and 17.5 µM (active) and 15.4 µM (active); in test [6], 27.4 µM (active) and inactive; in test [9], 54.6 µM (active) and 61.1 µM (active); in test [10], 30.7 µM (active) and 54.5 µM (active). For the same compound, the Potency entry in test [2], in [3], in test [4], in test [5], in test [7] and in test [11] was “inactive” throughout. For the same compound, the Potency entry in [12] and in test [13] was “inactive” throughout. Further, the compound was called inactive in test [8].
Take `O=C(Oc1ccccc1)c1ccccc1O`: the Potency entry in test [1], in test [2], in test [4], in test [6], in test [7] and in test [15] was “inactive” throughout. For the same compound, the Potency result in test [9], in [10], in [11], in [12], in [13] and in test [16] was “inactive” throughout. Moreover, in test [17], the Potency result was “inactive”. The Potency result in test [14] is “inactive and 54.5 µM (active)”.
Regarding `CCCCC/C=C/CC1CC(=O)OC1=O` (stereo unspecified), the Potency result in test [1], in [3], in test [4], in [5], in [6] and in [7] was “inactive” each time. For the same compound, the Potency entry in test [14], in test [15], in test [9], in test [10], in test [11] and in test [12] was “inactive” each time. Besides, the Potency result in test [13], in test [16] and in test [17] was “inactive” in each case.
Regarding `CCCCCCCCCCCCCCCCCl`, the activity change, negative = inhibition in test [1] was 26.4% [at 19 µM] (inactive); in [3], 11.8% [at 19 µM] (inactive); in [14], 30% [at 19 µM] (inactive); in test [13], -1.34% [at 19 µM] (inactive). The activity change, negative = cytotoxicity in test [4] is -13.9% [at 19 µM] (inactive); in [15], 1.7% [at 19 µM] (inactive); in [9], 3.21% [at 19 µM] (inactive); in test [10], 3.31% [at 19 µM] (inactive). Moreover, the viability change, negative = cytotoxic in test [6] was -3.23% [at 19 µM] (inactive). Also, the activity change in test [7] is -1.24% [at 18.9 µM, stronger effect = higher value] (inactive). Besides, the activation in test [8] was 1.06% [at 19 µM] (inactive); in test [11], -0.0791% [at 19 µM] (inactive). The activity, negative = inhibition in test [18] is 9.46% [at 19 µM] (inactive). The cAMP activity change in test [12] is 0.656% [at 18.9 µM, stronger effect = higher value] (inactive). For the same compound, in test [17], the Potency is 3.84 µM (active).
Consider `Cc1ccnc2c1NC(=O)c1cccnc1N2C1CC1`, for which the Potency entry in [2], in test [3], in test [4], in [5], in test [6] and in [7] was “inactive” in each case. The Potency result in test [14], in [18], in test [9], in test [10], in test [12] and in test [13] was “inactive” each time. In test [17], the Potency entry was “inactive”. For the same compound, in [8], the compound was classed as inactive.
For the compound `Cc1cc(Cc2cc(C)cc(C(C)(C)C)c2O)c(O)c(C(C)(C)C)c1`, the Potency is 27.4 µM (active) in [1]; 61.4 µM (active) in test [6]; 61.4 µM (active) and 68.6 µM (active) in test [15]; 13.8 µM (active) and 21.7 µM (active) in test [9]; 17.3 µM (active) and 21.7 µM (active) in [10]. For the same compound, the Potency result in [3], in [4], in test [7], in test [11], in test [12] and in [13] was “inactive” each time.
Turning to `CCN(CC)c1ccc2c(C)cc(=O)oc2c1`, the Potency entry in [1], in test [3], in test [4], in [7], in test [15] and in [10] was “inactive” throughout. The Potency result in test [11], in [12] and in test [13] was “inactive” throughout. In addition, the Potency was 24.5 µM (active) and 54.5 µM (active) in [14]; 30.9 µM (active) and 34.4 µM (active) in [17].
On to `CC(C)(C)NCC(O)c1cc(O)cc(O)c1` (stereo unspecified), for which the Potency result in [2], in test [3], in test [4], in [5], in test [6] and in [7] was “inactive” in each case. The Potency entry in test [14], in [9], in test [10], in [13], in test [16] and in test [17] was “inactive” in each case. In addition, the Potency in test [12] is 2.03 µM (active).
As to `O=C(O)c1cn(-c2ccc(F)cc2)c2cc(N3CCNCC3)c(F)cc2c1=O`, the Potency entry in test [2], in test [3], in [4], in test [5], in test [6] and in [7] was “inactive” each time. Also, the Potency entry in [14], in test [9], in test [10], in test [12], in test [13] and in [16] was “inactive” each time. In addition, the Potency entry in test [17] was “inactive”.
Take `CC[C@@H](N)CO`: the Potency result in test [1], in [3], in test [4], in [6], in test [7] and in [15] was “inactive” throughout. Also, the Potency result in test [9], in test [10], in test [11], in test [12], in [13] and in [16] was “inactive” each time. Also, the Potency result in test [17] is “inactive”.
Regarding `N[C@@H]1CONC1=O`, the Potency entry in test [2], in test [3], in [4], in test [5], in test [6] and in test [7] was “inactive” in each case. In addition, the Potency entry in test [14], in test [15], in [9], in test [10], in test [12] and in [13] was “inactive” throughout. Also, in test [17], the Potency entry is “inactive”. The call in test [8] was inactive.
For `C=CC(=O)OCCCCCCCC`, the Potency result in test [1], in test [3], in [4], in test [5], in test [6] and in test [7] was “inactive” each time. In addition, the Potency entry in test [15], in [9], in test [10], in test [11], in test [12] and in test [13] was “inactive” throughout. Moreover, the Potency entry in [16] and in [17] was “inactive” throughout. In addition, in test [8], the call was inactive.
